{"source": "PubChem BioAssay (Tox21)", "note": "Results filed as inconclusive are left out. Values without a mark were called inactive. The call rests on the fitted dose curve; in most records, active means well fitted cell-killing curve with a large enough effect in the repeat runs; inconclusive means weak or mixed curves, or effect the other way; inactive means flat fitted curve, though single readings scatter. On the % scale 0 is the no-effect control and ±100 the full control effect.", "data": [{"assay": "qHTS RealTime-Glo MT Cell Viability Assay in HEK293 cells - 8 hour (AID 1224887); further: top concentration of the series differs between compounds; nearly all actives have a fitted effect of over 50% in size", "conditions": "RealTime-Glo luminescence; series mostly up to 76.8 µM; activity change, negative = cytotoxicity: at the top concentration", "text": "U.S. Tox21 Program National Center for Advancing Translational Sciences [NCATS] NIH Chemical Genomics Center [NCGC] U.S. Environmental Protection Agency [EPA] National Institutes of Environmental Health Sciences [NIEHS] National Toxicology Program [NTP] U.S. Food and Drug Administration [FDA] Tox21 Assay Overview: Measure of cell viability is critical in the cell-base assay. Analysis of cell viability is necessary for the characterization of cell responses to cytotoxic drugs and environmental stress. A RealTime-Glo MT Cell Viability Assay to monitor cell viability in real time of continues cell culture during 40 hours of compound treatment was used to screen Tox21 10K library compounds in Hek293 cells. The RealTime-Glo MT Cell Viability Assay is a nonlytic, homogeneous, bioluminescent method to measure cell viability in real time using a simple, plate-based method. The assay involves adding NanoLuc luciferase and a cell-permeant prosubstrate to cells in culture. Viable cells reduce the proprietary prosubstrate to generate a substrate for NanoLuc luciferase. This substrate diffuses from cells into the surrounding culture medium, where it is rapidly used by the NanoLuc Enzyme to produce a luminescent signal. The signal correlates with the number of viable cells, making the assay well suited for cytotoxicity studies.\nTox21 Assay Protocol Summary: The mixture of Hek293 cell suspension and reagents were dispensed at 600cells/6 ul/well in 1536-well tissue culture treated black solid bottom plates using a Multidrop dispenser. After the assay plates were incubated at a 37 C/5% CO2 incubator for 5 hours, 23 nL of compounds dissolved in DMSO, positive and negative controls was transferred to the assay plate by a pintool work station. The plates were incubated at 37 C for 40 hours. The luminescence intensity were measured at 0h, 8h, 16h, 24h, 32h and 40h time points using ViewLux plate reader during compound treatment.", "values": [{"compound": "BrCCCCCBr", "activity change, negative = cytotoxicity": "19%"}, {"compound": "CCCC/C=C/C=C\\C=O", "activity change, negative = cytotoxicity": "-0.2%"}, {"compound": "Cc1cc(C(C)(C)C)c(O)c(C)c1CC1=NCCN1", "activity change, negative = cytotoxicity": "1.89% [at 35.3 µM]"}, {"compound": "CC(=O)Nc1ccc(S(=O)(=O)Cl)cc1", "activity change, negative = cytotoxicity": "3.16%"}, {"compound": "FC(F)(F)c1ccccc1-n1ccnc1", "activity change, negative = cytotoxicity": "-1.05% [at 35.3 µM]"}, {"compound": "O=C(OCC1(COC(=O)c2cccnc2)CCCC(COC(=O)c2cccnc2)(COC(=O)c2cccnc2)C1O)c1cccnc1", "activity change, negative = cytotoxicity": "2.88% [at 35.3 µM]"}, {"compound": "CC(C)NCC(O)COc1ccc(COCCOC(C)C)cc1", "note": "(stereo not given)", "activity change, negative = cytotoxicity": "-2.45% [at 35.3 µM]"}, {"compound": "COC(=O)c1ccccc1C(=O)c1ccc(OCCN2CCCCC2)cc1", "activity change, negative = cytotoxicity": "-2.94% [at 35.3 µM]"}, {"compound": "Oc1cn2c(n1)Nc1ccc(Cl)c(Cl)c1C2", "activity change, negative = cytotoxicity": "1.19% [at 15.8 µM]"}, {"compound": "CCCCNc1ccc(C(=O)OCCN(C)C)cc1", "activity change, negative = cytotoxicity": "1.98% [at 35.3 µM]"}, {"compound": "Cc1cccc(C)c1OCC(C)N", "note": "(stereo not given)", "activity change, negative = cytotoxicity": "0.828% [at 35.3 µM]"}, {"compound": "O=C(c1ccc(O)cc1)c1ccc(O)c(O)c1O", "activity change, negative = cytotoxicity": "-8.48%"}, {"compound": "CCN(C)C(=O)Oc1cccc([C@H](C)N(C)C)c1", "activity change, negative = cytotoxicity": "-2.63% [at 35.3 µM]"}, {"compound": "O=S(=O)(O)CCN1CCN(CCO)CC1", "activity change, negative = cytotoxicity": "1.25%"}, {"compound": "O=C(NCCc1c[nH]c2ccccc12)c1cccnc1", "activity change, negative = cytotoxicity": "-14.8% [at 35.3 µM]"}, {"compound": "O=S(O)(O)=S", "activity change, negative = cytotoxicity": "0.371% [at 6.97 µM]"}, {"compound": "CCOc1cc(NC(C)=O)ccc1C(=O)OC", "activity change, negative = cytotoxicity": "5.73% [at 35.3 µM]"}, {"compound": "O=C(CCN1CCN(CCO)CC1)N1c2ccccc2Sc2ccc(C(F)(F)F)cc21", "activity change, negative = cytotoxicity": "-11.9% [at 35.3 µM]"}, {"compound": "CC(S)C(=O)NCC(=O)O", "note": "(stereo not given)", "activity change, negative = cytotoxicity": "11.8% [at 35.3 µM]"}, {"compound": "CC(C)(C)OC(=O)c1ccc(O)cc1", "activity change, negative = cytotoxicity": "-23.6%"}, {"compound": "O=C(CCNNC(=O)c1ccncc1)NCc1ccccc1", "activity change, negative = cytotoxicity": "8.52% [at 35.3 µM]"}, {"compound": "COc1cc(C(=S)N2CCOCC2)cc(OC)c1OC", "activity change, negative = cytotoxicity": "8.83% [at 35.3 µM]"}, {"compound": "CCCCCCCCCC(C)=O", "activity change, negative = cytotoxicity": "13.9%"}, {"compound": "Cc1ccsc1/C=C/C1=NCCCN1C", "activity change, negative = cytotoxicity": "4.08% [at 35.3 µM]"}, {"compound": "CCCN1C[C@H](CSC)C[C@@H]2c3cccc4[nH]cc(c34)C[C@H]21", "activity change, negative = cytotoxicity": "1.3% [at 35.3 µM]"}, {"compound": "Oc1ccccc1-c1nnco1", "activity change, negative = cytotoxicity": "10.3% [at 35.3 µM]"}, {"compound": "CCC(CC)CO", "activity change, negative = cytotoxicity": "1.44%"}, {"compound": "COC(=O)[C@@H]1[C@H]2C[C@H]3c4[nH]c5ccccc5c4CCN3C[C@@H]2CC[C@@H]1O", "activity change, negative = cytotoxicity": "-8.07% [at 35.3 µM]"}, {"compound": "Nc1ccc2cc(S(=O)(=O)O)cc(O)c2c1", "activity change, negative = cytotoxicity": "-14%"}, {"compound": "CCc1ccc(C=O)cc1", "activity change, negative = cytotoxicity": "2.39%"}, {"compound": "CCOCCOCCOCC", "activity change, negative = cytotoxicity": "13.1%"}, {"compound": "COP(=O)(OC)OC(c1ccc(Cl)cc1)P(=O)(OC)OC", "note": "(stereo not given)", "activity change, negative = cytotoxicity": "16.2% [at 35.3 µM]"}, {"compound": "Cc1cc(Cl)c(C)cc1Cl", "activity change, negative = cytotoxicity": "11.8%"}, {"compound": "CCCOC(=O)C(C)O", "note": "(stereo not given)", "activity change, negative = cytotoxicity": "-21.3%"}, {"compound": "CC(COC(C)(C)C)OCCCO", "note": "(stereo not given)", "activity change, negative = cytotoxicity": "12.5%"}, {"compound": "C[C@H](N)[C@H](O)c1cccc(O)c1", "activity change, negative = cytotoxicity": "3.93% [at 35.3 µM]"}, {"compound": "CC(N)C(=O)OC(C)(C)Cc1ccc(Cl)cc1", "note": "(stereo not given)", "activity change, negative = cytotoxicity": "-2.31% [at 35.3 µM]"}, {"compound": "CN(C)C(=O)CNC(=O)Cc1ccccc1", "activity change, negative = cytotoxicity": "0.634% [at 35.3 µM]"}, {"compound": "CC(CC=O)CCCC(C)(C)O", "note": "(stereo not given)", "activity change, negative = cytotoxicity": "0.42%"}, {"compound": "CC(=O)NCc1c(I)c(NC(C)=O)c(I)c(C(=O)O)c1I", "activity change, negative = cytotoxicity": "3.89% [at 35.3 µM]"}]}]}
